From PubChem BioAssay AID624330 (Southern Research Specialized Biocontainment Screening …, 2012)
Among all 340,000 compounds or so, about 2,100 (0.62%) were called active.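 Rule for the calls: active = first-screen hits whose inhibition reached a set limit at any dose in the follow-up dose series; inconclusive = inhibition above the set first-screen limit but never retested; inactive = the rest.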 The list is a sample of the results. Results with a measured potency or affinity are listed apart.

target: Rac GTPase-activating protein 1 (Homo sapiens) (UniProt Q9H0H5); assay: blockers of MgcRacGAP-driven Rac1 GTP hydrolysis – biochemical, ADP Hunter fluorescence, primary and confirmatory, confirmation (AID 624330); settings: MgcRacGAP-stimulated Rac1 GTP hydrolysis, at 30 µM, stronger effect = higher value, GST-tagged Rac1 F28L mutant substrate;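 note: fluorescence reports GDP produced by GAP-driven GTP hydrolysis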
Sequence (Q9H0H5 whole entry, looked up): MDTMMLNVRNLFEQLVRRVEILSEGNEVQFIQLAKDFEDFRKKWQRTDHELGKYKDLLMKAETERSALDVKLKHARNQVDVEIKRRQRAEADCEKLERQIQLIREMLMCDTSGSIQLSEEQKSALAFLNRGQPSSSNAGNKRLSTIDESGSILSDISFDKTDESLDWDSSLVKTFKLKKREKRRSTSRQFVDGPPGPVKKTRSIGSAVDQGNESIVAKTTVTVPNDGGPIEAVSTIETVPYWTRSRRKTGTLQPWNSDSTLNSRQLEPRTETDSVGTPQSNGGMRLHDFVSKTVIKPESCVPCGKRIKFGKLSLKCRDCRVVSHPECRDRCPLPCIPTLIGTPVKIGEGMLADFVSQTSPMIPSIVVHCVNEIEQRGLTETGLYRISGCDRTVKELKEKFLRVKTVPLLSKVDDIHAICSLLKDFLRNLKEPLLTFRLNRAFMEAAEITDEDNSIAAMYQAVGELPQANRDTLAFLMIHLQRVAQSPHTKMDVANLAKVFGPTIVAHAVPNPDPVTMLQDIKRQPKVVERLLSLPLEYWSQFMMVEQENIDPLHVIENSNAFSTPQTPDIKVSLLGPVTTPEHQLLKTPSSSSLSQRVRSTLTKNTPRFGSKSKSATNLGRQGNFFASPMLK

inhibition, inactive:
Oc1ccc(Cl)cc1C=Nc1ccc(Br)cc1 7.16%
COc1ccc(N=Cc2cc(Cl)ccc2O)cc1Cl 15.8%
c1ccc(C2=Nn3c(nnc3-c3ccco3)SC2)cc1 18%
Fc1ccc(C2=Nn3c(nnc3-c3ccco3)SC2)cc1 1.81%
CN(CC(=O)NCc1ccncc1)S(=O)(=O)c1cc(Cl)ccc1Cl 1.23%
COc1ccc(NC(=O)c2c[nH]c(=O)n(-c3ccc(C)c(C)c3)c2=O)cc1OC -10.4%
CC1=NN(c2ccccc2)C(=O)C1(C)C 12.1%
CC1=NN(c2ccccc2)C(=O)C1c1ccccc1 (centres undefined) 26.3%
COc1ccc(CNC(=O)CSc2nnc3c(n2)[nH]c2ccccc23)cc1 3.19%
Cc1ccc(NCCCn2cnc3c(OCc4ccccc4)ncnc32)cc1C 26.1%
CSc1ncnc2c1ncn2CCCNCc1ccccc1 17.1%
COc1ncnc2c1ncn2CCCNCc1ccccc1 20.3%
CSc1ncnc2c1ncn2CCCNCCCc1ccccc1 17.5%
CCOCCCNC(=O)c1cc(Cl)c(NC(=O)C2=C(C)OCCS2)cc1OC 9.37%
OCC[C@H]1C[C@@H](O)[C@H](O)[C@]2(CCc3ccccc3CO2)O1 -0.41%
CN1CCN(c2cc(N3CCN(C(=O)c4ccco4)CC3)c3c4c(onc24)-c2ccccc2C3=O)CC1 14.2%
CCN1CCN(c2cc(N3CCN(C(=O)c4ccco4)CC3)c3c4c(onc24)-c2ccccc2C3=O)CC1 25.5%
Cc1nc(NC(=O)CCCC(=O)Nc2nc(C)c(C)s2)sc1C 3.32%
CCc1cc(=O)oc2c(C)c(OC(C)C(=O)NCC3CCC(C(=O)O)CC3)ccc12 (centres undefined) 0.46%
CCN(C(=O)Cn1cc(C(=O)C(=O)N2CCOCC2)c2ccccc21)c1ccccc1 7.38%
O=C(O)COc1ccc2nsnc2c1Cl 6.84%
C=C(CC)C(=O)c1ccc(OCC(=O)O)c(Cl)c1Cl 4.69%
CN1CCN(C(=O)CN(CCc2ccccc2)S(C)(=O)=O)CC1 1%
CS(=O)(=O)Nc1cccc(C2=NN(C(=O)c3cccc([N+](=O)[O-])c3)C(c3cccs3)C2)c1 (centres undefined) 7.25%
CC1(C)CC(CC(=O)Nc2ccccn2)C(=O)O1 (centres undefined) 3.54%
Cc1ccc(Oc2ncccc2/C=N/O)cc1 5.93%
Cc1cc(Cl)ccc1OC(C)C(=O)OCC(=O)Nc1ccc2[nH]c(=O)[nH]c2c1 (centres undefined) 1.09%
COc1ccc(N2C(=O)/C(=C/c3cccs3)NC2=S)cc1 9.24%
CN(C)/C=C1\NC(=S)N(c2ccc(Cl)cc2)C1=O 17.9%
CCN1C(=O)/C(=C\N(C)C)NC1=S 12%
COc1ccc(N2C(=O)/C(=C/c3cccnc3)NC2=S)cc1 3.24%
Cc1cccc(C)c1NC(=O)C1CCN(S(C)(=O)=O)CC1 -16.2%
O=C1C=C(O)c2cccc(O)c2C1=O 0.71%
O=C(O)c1cc(O)c2c(c1)C(=O)c1cccc(O)c1C2=O 28.8%
CNC(=O)c1sc(=S)n(-c2ccc(OC)cc2)c1N 3.75%
Cc1cccc(-c2ncc(S(=O)(=O)C(C)(C)C)c(N)n2)c1 -7.62%
CC(=O)Nc1ccc(N(C(=O)CNC(=O)c2ccco2)C(C(=O)NCc2ccco2)c2ccccc2F)cc1 (centres undefined) 4.97%
Cc1cccc(C(=O)NC(C)c2ccc(-n3ccnc3)cc2)c1C (centres undefined) 5%
COc1ccc([N+](=O)[O-])cc1NC(=O)C(C)NNC(=O)c1cccc([N+](=O)[O-])c1 (centres undefined) 4.39%
CN(C)C=Nc1ccc2nn(-c3ccccc3)nc2c1 6.6%
CN(C)C=Nc1ccc(Cl)c(Cl)c1 2.39%
Cc1c(C(c2cc(O)ccc2O)c2c(C)n(C)n(-c3ccccc3)c2=O)c(=O)n(-c2ccccc2)n1C -9.5%
CCCN(C(=O)c1cccs1)c1c(N)n(Cc2ccccc2)c(=O)[nH]c1=O 4.88%
CSc1ncccc1C(=O)Nc1cc(C)ccn1 11.2%
COc1ccc(CC(=O)NCC2CCCN(Cc3ccc(F)c(OC)c3)C2)cc1 (centres undefined) -1.16%
CC1=C(C(=O)N2CCOCC2)CC(CC(=O)NC2CCCC2)C(=O)N1Cc1ccc(F)cc1 (centres undefined) 14.4%
COc1ccc2cc(OCC(=O)NNC(=O)Nc3ccc(OC)c(OC)c3)ccc2c1 17.7%
COc1cccc(NC(=O)NNC(=O)COc2ccc3ccccc3c2)c1 2.17%
COc1ccc(NC(=O)NNC(=O)COc2ccc3ccccc3c2)cc1 5.22%
COc1ccc(NC(=O)NNC(=O)COc2ccc3cc(Br)ccc3c2)cc1 9.2%
COc1ccc(C(=O)N2CCNC(=O)C2CC(=O)Nc2cccc(Cl)c2Cl)cc1 (centres undefined) -0.3%
O=Cc1cn(-c2ccccc2)nc1-c1cccc([N+](=O)[O-])c1 6.3%
COc1ccc(C2NN=C(c3ccc(C)cc3)S2)cc1 (centres undefined) 7.81%
COc1ccc(C2NN=C(c3ccc(C)cc3)S2)cc1OC (centres undefined) -0.47%
COc1ccc(NC(=O)CC2C(=O)NCCN2C(=O)c2ccccc2)cc1 (centres undefined) 6.95%
Nc1nc(-c2ccccc2)cn1/N=C/c1ccccc1 3.51%
CC(=O)N(C(C)=O)c1nc(-c2ccccc2)cn1/N=C/c1ccccc1 7.71%
Cc1ccc(S(=O)(=O)CCC(=O)Nc2nc(-c3cccnc3)cs2)cc1 -10.2%
CCCc1nn2c(=O)cc(CSCC(=O)Nc3ccc(OC)cc3)nc2s1 1.76%
Cc1nnc(N2C(=O)C(O)=C(C(=O)c3ccco3)C2c2cccc3ccccc23)s1 (centres undefined) 7.61%
CC(C)(O[C@@H]1O[C@H](CO)[C@@H](O)[C@H](O)[C@H]1O)[C@H]1Cc2cc3ccc(=O)oc3cc2O1 3.49%
O=C(N/N=C/c1ccc(Br)cc1)c1cc[n+](Cc2ccccc2)cc1 4.25%
CC(=O)Nc1ccc(/C=N\NC(=O)CNS(=O)(=O)c2ccc([N+](=O)[O-])cc2)cc1 9.49%
O=C(CNS(=O)(=O)c1ccc([N+](=O)[O-])cc1)N/N=C\c1ccc(O)cc1 20.8%
O=C(CNC(=O)c1ccccc1Br)N/N=C/c1cccnc1 7.98%
O=C(N/N=C/c1ccc(OCc2ccccc2)cc1)c1cc[n+](Cc2ccccc2)cc1 13.8%
CC(=O)Nc1ccc(/C=N/NC(=O)CNS(=O)(=O)c2ccccc2)cc1 9.41%
O=C(CNC(=O)c1ccccc1Br)N/N=C/c1ccccc1O 5.07%
O=C(CNS(=O)(=O)c1ccccc1)N/N=C\c1ccc(Cl)cc1 7.25%
COc1cc(C2N(c3cc(C)on3)C(=O)C3CCCN32)cc(OC)c1OC (centres undefined) 4.47%
CCOC(=O)C(=O)/C(=C\N(C)C)c1onc(-c2c(F)cccc2Cl)c1C(=O)OC 4.69%
CSc1nc(C)cc(OCC#N)n1 5.78%
Cc1cccc(NC(=S)N2CCN(S(=O)(=O)c3ccc(F)cc3)CC2)c1 8.03%
CCCCCCN1C[C@@H](n2cc(COC(=O)c3ccccc3)nn2)[C@H](O)C[C@@H]1c1ccc(Cl)cc1 8.49%
Nc1ccc(-c2cn3cccnc3n2)cc1 -4.77%
COc1cccc(N2CCN(C(=O)CCc3nnc4ccc(N5CCCC5)nn34)CC2)c1 18%
O=C(COc1ccc(Cl)cc1)Nc1cc(S(=O)(=O)N2CCCCC2)ccc1N1CCCCC1 -10.3%
C=CCNC(=O)c1snnc1-c1ccccc1 5.75%
O=C(C[n+]1ccccc1)N/N=C/c1ccc(Br)cc1 -2.09%
O=C(Cn1cnc([N+](=O)[O-])n1)N/N=C/c1ccccc1O 4.85%
O=C(C[n+]1ccccc1)N/N=C/c1ccc(C(=O)O)cc1 2.14%
COc1ccc(/C=N/NC(=O)Cc2cccs2)cc1 3.05%
O=C(Cn1cnc([N+](=O)[O-])n1)N/N=C/c1cc(Cl)ccc1O 11.2%
CCN(CC)c1ccc(/C=N/NC(=O)Cc2cccs2)cc1 18.5%
CCOc1ccc(NC(=O)COc2cccc3cccnc23)cc1S(=O)(=O)N1CCCC1 5.24%
CC(C)c1[nH]nc2c1C(c1cccs1)C(C#N)=C(N)O2 (centres undefined) 8.28%
CC(C)(C)S(=O)(=O)c1cnc2c(S(=O)(=O)c3ccccc3)cnn2c1N -3.04%
N#CCC(=O)Nc1ccc(C(=O)OCC(=O)N=c2sccn2Cc2ccccc2Cl)cc1 5.66%
CCOC(=O)c1c[nH]c(=O)c(Br)c1O 4.86%
COc1ccc(NS(=O)(=O)c2cc(NC(=O)c3ccco3)ccc2N2CCCC2)cc1 -4.14%
COc1ccc(C(=O)OCC(=O)Nc2ncc([N+](=O)[O-])s2)cc1OC 21.6%
O=C(COC(=O)COc1ccccc1)Nc1ncc([N+](=O)[O-])s1 11.1%
C/C(=N\OC(=O)Nc1ccc(Cl)cc1)c1ccc(F)c(F)c1 6.77%
CCOC(=O)N1CCN(C(=O)Cc2cccs2)CC1 9.5%
